Source: PubChem BioAssay
DT40 TDP1 CPT: qHTS for Inhibitors of human tyrosyl-DNA phosphodiesterase 1 (TDP1): qHTS in cells in presence of CPT | hit rate 12% among 420,000 | Potency, µM (titrated, usually from 46.2 µM), for inactives: at the top dose activity change, negative = growth inhibition, usual class: inhibitors | chicken DT40 Tdp1-/-;hTDP1 cells + 20 nM CPT, ATP luminescence, 48 h | AID 686979, 2013; note: potency is the fitted concentration of half-maximal effect; nearly all actives have a fitted effect of over 55% in size
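Cell growth measured by CellTiter-Glo luminescence after a minimum 48 h, 37 C compound exposure with 20 nM CPT in Tdp1-knockout DT40 cells stably expressing hTDP1, seeded 400/well; qHTS titration format.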
TDP1 cell noCPT: qHTS for Inhibitors of human tyrosyl-DNA phosphodiesterase 1 (TDP1): qHTS in cells in absence of CPT | hit rate 15% among 420,000 | DT40 Tdp1-/- hTDP1 cells, no CPT, ATP luminescence, 48 h | Potency, µM (highest dose often 46.2 µM), without a hit: at the highest dose activity change, negative = growth inhibition, usual class: inhibitors; note: potency is the fitted concentration of half-maximal effect; nearly all actives have a fitted effect of over 55% in size
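Cells were dispensed at 400 per well, compounds added by pin tool, plates incubated ≥48 hr at 37 °C, then CellTiter-Glo added for 30 min at room temperature before luminescence reading. Line: DT40 Tdp1-/- complemented with hTDP1; camptothecin omitted.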
IL-1B inflam inh: qHTS for Inhibitors of Inflammasome Signaling: IL-1-beta AlphaLISA Primary Screen; hit rate 4.7% among 360,000; activity change, % at 57.5 µM; AID 743279, 2014; THP-1 LPS/ATP IL-1B secretion, AlphaLISA, 16 h; stronger effect = lower value; in the data active = activity change below about -50%; inconclusive = mostly about -30% to -49%
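Secreted IL-1B measured by AlphaLISA bead assay after 16 h compound exposure of THP-1 cells; compounds (final up to 57.5 uM) added 1 h before LPS (250 ng/mL) and ATP (1.25 mM) stimulation; lower signal means less secretion.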
ELG1 repair inh: qHTS screen for small molecules that inhibit ELG1-dependent DNA repair in human embryonic kidney (HEK293T) cells expressing luciferase-tagged ELG1 | HEK293T ELG1-luciferase reporter, luminescence, 16 h; DNA damage induced by 5-fluorouridine | Potency, µM (highest dose often 46.1 µM), for inactives: at the top dose activity change, negative = inhibition, usual class: inhibitors | hit rate 2.3% among 330,000; note: potency is the fitted concentration of half-maximal effect; nearly all actives have a fitted effect of over 55% in size
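Luminescence from the luciferase reporter, measured 30 min after ONE-Glo reagent at room temperature, was the read-out. Beforehand, 2,000 cells per well were exposed for 16 hr at 37 °C to 5-fluorouridine together with compound or vehicle.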
TDP1 block: qHTS Assay for Inhibitors of Tyrosyl-DNA Phosphodiesterase (TDP1); Tyrosyl-DNA phosphodiesterase 1 (Homo sapiens), Q9NUW8; recombinant TDP1, AlphaScreen DNA substrate cleavage; Potency, µM (series often up to 130 µM), for inactives: at the top dose activity change, negative = inhibition, usual class: inhibitors; hit rate 0.28% among 350,000; AID 485290, 2010; note: potency is the fitted concentration of half-maximal effect; nearly all actives have a fitted effect of over 40% in size
Target sequence (Q9NUW8 whole entry, looked up): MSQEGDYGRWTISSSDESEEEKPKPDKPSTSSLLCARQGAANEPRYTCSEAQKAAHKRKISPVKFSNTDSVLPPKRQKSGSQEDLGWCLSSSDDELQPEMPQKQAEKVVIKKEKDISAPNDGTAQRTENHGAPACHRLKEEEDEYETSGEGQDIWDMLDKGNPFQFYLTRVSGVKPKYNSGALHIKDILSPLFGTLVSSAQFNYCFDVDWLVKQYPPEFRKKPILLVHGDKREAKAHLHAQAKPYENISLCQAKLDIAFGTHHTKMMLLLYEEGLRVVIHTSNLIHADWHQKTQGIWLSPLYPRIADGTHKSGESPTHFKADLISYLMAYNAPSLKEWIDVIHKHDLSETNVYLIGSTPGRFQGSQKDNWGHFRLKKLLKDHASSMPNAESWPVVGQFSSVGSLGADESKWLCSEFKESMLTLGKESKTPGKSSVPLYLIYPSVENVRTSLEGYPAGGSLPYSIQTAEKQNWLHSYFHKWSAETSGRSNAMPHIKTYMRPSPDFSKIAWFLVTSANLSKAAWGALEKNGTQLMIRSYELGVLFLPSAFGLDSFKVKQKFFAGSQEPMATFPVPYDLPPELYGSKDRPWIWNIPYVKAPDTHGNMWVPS
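AlphaScreen read-out: signal falls as enzyme removes the 3' tyrosine-FITC from a 5'-biotinylated DNA oligo (15 nM, 5 min, RT). Enzyme was E. coli-made recombinant Tdp1 at 1 nM, exposed to compound for 15 min beforehand; beads 10 ug/ml, 10 min.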
Giardia kill: Small Molecules that selectively kill Giardia lamblia: qHTS | Giardia lamblia trophozoite viability | activity change, % at 7.66 µM, hits read low | hit rate 0.15% among 340,000 | AID 540267, 2011; in the data active = activity change below about -80%; inconclusive = between about -30% and that limit;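 note: parasites exposed to compound for two days anaerobically before the ATP read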
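Luminescence from cellular ATP indicates surviving trophozoites (100 cells/well) following 48 hrs anaerobic compound treatment at 37 deg C; signal develops 15-30 min at room temperature.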
* hit, by the source's call; i = inactive; ? = inconclusive; . = not tested or not shown; [ ] = another dose, or the depositor's remark. Compounds with a hit are over-represented: about 19% of the library has one in this group of screens. Unless noted, calls come from the whole dose curve; as a rule, active = well fitted curve in the direction sought with a large enough effect; inconclusive = small, poorly fitted or top-dose-only effect, or another doubt; inactive = no such curve, though single readings can be large; an effect the other way counts as inactive or inconclusive. % is set by controls: 0 for no effect and ±100 for the full control effect.

SMILES	DT40 TDP1 CPT	TDP1 cell noCPT	IL-1B inflam inh	ELG1 repair inh	TDP1 block	Giardia kill
O=C(NCc1ccco1)c1cnn2c(C(F)F)cc(-c3ccccc3)nc12	-29.5%	-25.7%	-3.8	?	2.2%	0.1
COc1ccc(CNC(=O)C2CCN(S(=O)(=O)c3cccc4nsnc34)CC2)cc1	-15.4%	?	-6.6	-7.9%	-0.3%	20.8
Cc1cccc(-n2ncc3c(N4CCC(C)CC4)ncnc32)c1	?	?	?	?	-5.9%	-16.4
CC1CCCN(CC(=O)Nc2cc(S(=O)(=O)N3CCOCC3)ccc2N2CCCC2)C1 (configuration not stated)	-19.1%	?	-12.8	10.1%	-0.7%	8.1
O=C(C[C@H]1C/C=C\CC[C@H](Cc2ccc(F)cc2)C(=O)OC[C@@H]2CCCN2C1=O)N[C@H](CO)Cc1ccccc1	25.9µM*	?	-13.4	-7.2%	0.8%	-2.6
COc1ccc2c(c1)c(=O)c(C(=O)c1ccc(Cl)cc1)cn2CC(=O)Nc1ccc2c(c1)OCO2	0.6%	-16.9%	.	.	6.4%	.
CCCCNC(=O)c1nc(C2CCN(S(=O)(=O)c3ccc(OC(F)(F)F)cc3)CC2)oc1-c1ccccc1	7.31µM*	6.51µM*	-7.9	.	.	.
Cn1c(=O)c2c(nc(CN3CCN(c4ccccc4)CC3)n2Cc2c(F)cccc2Cl)n(C)c1=O	20.6µM*	8.2µM*	32.3	10µM*	-2.1%	10.8
COc1cc(C(=O)N[C@H](C(=O)NC2CCCc3ccccc32)C(C)C)cc(OC)c1OC (some centres not stated)	-20.6%	?	4.5	20.6µM*	0.1%	7.5
CCOC(=O)C(C)Sc1ncc(-c2ccc(Cl)cc2)cn1 (configuration not stated)	4.61µM*	-12.3%	-17.5	3.0%	.	-12.2
O=C(Nc1c(C(=O)N2CCN(c3ccccc3F)CC2)oc2ccccc12)c1ccc(Br)o1	18.4µM*	?	.	.	5.7%	.
O=S1(=O)CCO[C@H]2Cc3ccccc3[C@H]2N1Cc1ccc(F)cc1	-5.9%	?	5.5	10.4%	.	13.2
CCOc1ccc(-n2nc3cc(C)c(NC(=O)c4cc(OCC)c(OCC)c(OCC)c4)cc3n2)cc1	-2.5%	-1.7%	.	.	.	.
CCSc1nc2n(n1)C(c1ccc(CC)cc1)C(C(=O)Nc1ccccc1OC)=C(C)N2 (configuration not stated)	16.4µM*	23.1µM*	.	.	3.4%	.
Cc1ccc(NC(=O)CN(C)C(=O)CNC(=O)c2sc3ccccc3c2Cl)cc1	?	?	.	?	.	-9.4
O=C(Cn1c(=O)n(CC2CCCO2)c(=O)c2ccccc21)Nc1ccc(F)cc1F (configuration not stated)	-7.5%	-18.2%	.	.	-0.9%	.
CC(C)N(Cc1nc(-c2ccccc2)no1)C(=O)c1ccc([N+](=O)[O-])cc1	4.61µM*	5.17µM*	-11.9	?	2.6%	3.8
COc1ccc2c(c1)c1c(c(=O)n(-c3ccc(F)c(Cl)c3)c(=O)n1CC(N)=O)n2C	-23.0%	-8.9%	.	.	5.6%	.
CCOC(=O)c1sc(N)c(C(=O)OC)c1C	-0.6%	-4.5%	1.2	?	-3.6%	-2.0
Cc1ccc(C(=O)OCC(=O)N(CC(C)C)c2c(N)n(Cc3ccccc3)c(=O)[nH]c2=O)s1	16.2%	-9.2%	i	0.2%	2.5%	-9.5
O=c1c2ccccc2nc(COc2ccccc2)n1/N=C/c1ccc(O)c(O)c1	14.6µM*	10.3µM*	-27.0	?	6.5%	-14.5
CCOc1ccc(C(=O)c2cn(Cc3ccccc3)c3c(F)cc(F)cc3c2=O)cc1	?	?	.	.	6.9%	.
COC(=O)c1ccc(/C=N\NC(=O)c2c(C)nc3ccc(Cl)cn23)cc1	?	10.3µM*	-4.1	?	.	20.9
CCOC(=O)CC(=O)CSc1nc2sc(C)cc2c(=O)n1Cc1ccco1	16.4µM*	23.1µM*	12.2	?	-6.8%	-0.1
NC(=Nc1nc(-c2ccccn2)cc2ccccc12)c1ccccn1	0.0146µM*	0.0184µM*	53.5	.	.	3.7
SMILES	DT40 TDP1 CPT	TDP1 cell noCPT	IL-1B inflam inh	ELG1 repair inh	TDP1 block	Giardia kill
C[C@@H]1CC=C[C@@H]2[C@H]1C(=O)N(Cc1ccccc1)[C@H]2c1cccc(C#Cc2ccccc2)c1	29.1µM*	10.3µM*	33.5	-6.7%	-3.3%[56.1 µM]	1.6
COc1cc2[nH]c(=O)n(CCC(=O)N3CCc4ccccc4C3)c(=O)c2cc1OC	4.6%	-22.5%	-5.9	-3.6%	2.0%	10.8
Cc1ccc(S(=O)(=O)CC(=O)N2CCCCCC2)cc1	-18.4%	-8.0%	-2.5	19.2%	-2.1%	3.3
O=S(=O)(c1cccs1)N1CN(Cc2ccco2)c2nc3ccccc3nc21	?	13µM*	-18.6	?	8.2%	-14.4
COc1ccccc1CNc1nc2cc(-c3sccc3C)sc2c(=O)n1C	18.4µM*	16.4µM*	-9.3	.	.	.
O=c1[nH]c(NCCCO)nc2c1C1(CCCC1)Cc1ccccc1-2	?	?	?	2.3%	5.4%	3.2
COc1ccc(OC)c(NC(=O)N2CCCc3ccccc32)c1	?	?	-19.6	-9.8%	5.6%[56.1 µM]	-13.9
O=C(NC12CC3CC(CC(C3)C1)C2)c1ccc([N+](=O)[O-])o1	23.1µM*	23.1µM*	-62.5*	-15.0%	2.9%	-93.2*
COc1cc2cc(C(=O)N/N=C/c3ccc(F)cc3)[nH]c2cc1OC	-27.0%	-17.9%	-11.4	?	.	2.8
O=S(=O)(c1c(F)cccc1F)N1CCN(S(=O)(=O)c2c(F)cccc2F)CC1	.	.	.	.	-0.4%	.
Cc1ncc2c(c1CNC(=O)c1ccc3c(c1)OCO3)CCN(C(=O)c1cn3ccccc3n1)C2	16.7%[9.04 µM]	-15.0%	.	.	.	.
COc1ccc(C)cc1NC(=O)Nc1nnc(N2CCCCC2)s1	?	?	.	.	0.0%	.
C#CC1(O)CCC2C3CCc4cc(O)cc(C)c4C3CCC21C (configuration not stated)	16.4µM*	?	2.0	.	.	5.2
COc1ccc(NC(=O)N(C)[C@H]2C[C@H]3c4[nH]c5ccc(-c6cccc(C)c6)cc5c4CCN3C[C@H]2[C@H](C)O)cc1	?	16.4µM*	-29.2	.	.	.
CCOc1ccc(N(CC)C(=O)c2cn(CC)c(=O)c3cc(OC)c(OC)cc23)cc1	-13.5%	1.1%	4.4	?	.	2.7
Cc1ccccc1OCC(=O)Nc1ccccc1NC(=O)c1ccco1	7.3%	-29.4%	30.7	0.3%	-7.0%	-5.9
